Some test systems named below: SR leukemia; RPMI-8226 leukemia; OVCAR-8 ovarian; OVCAR-5 ovarian; OVCAR-4 ovarian; SK-OV-3 ovarian; IGROV1 ovarian; OVCAR-3 ovarian; HS 578T breast; NCI/ADR-RES ovarian; T-47D breast; BT-549 breast; MDA-MB-435 melanoma; SW-620 colon; MCF7 breast; HCT-116 colon; HCC-2998 colon; KM12 colon.
Holding throughout (assay): NCI-60 one-dose screen, 48 h (100 = growth as untreated, 0 = no growth, -100 = all killed)
What all share (settings): 10 µM

The values below come from PubChem BioAssay (NCI).

Structures are written as SMILES. The panel holds about 83,000 compounds, 20% with a hit somewhere; the sample as a whole holds those more often.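 Step 1: grow cells in 96-well plates. Step 2: add test compound at a single concentration. Step 3: incubate 48 h. Step 4: record percent growth.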 Unmarked numbers belong to inactive results. Calls of active or inactive are those of the source. Rule for the calls: active = growth percent below 10; inactive = the rest.

In the case of `CNCCCNCCCN1C(=O)c2ccc3c4c(ccc(c24)C1=O)C(=O)N(CCCNCc1ccccc1OC)C3=O`, the growth in the assay with SR leukemia is -0.146% (active); in the assay on RPMI-8226 leukemia it was -16.2% (active); with OVCAR-8 ovarian, -31.9% (active); in the assay with OVCAR-5 ovarian it was 5.23% (active); in the assay on OVCAR-4 ovarian, -91.5% (active); in the assay with SK-OV-3 ovarian, 36.8%. In addition, the growth is -40.7% (active) in the assay with IGROV1 ovarian; -17.6% (active) in the assay with OVCAR-3 ovarian; 4.28% (active) with HS 578T breast; 63% in the assay with NCI/ADR-RES ovarian; -30.3% (active) with T-47D breast; 78.1% in the assay on BT-549 breast. Further, the growth with MDA-MB-435 melanoma is -58.6% (active); in the assay with SW-620 colon it was -19% (active); with MCF7 breast, -51.7% (active); in the assay on HCT-116 colon, -8.97% (active); in the assay on HCC-2998 colon, -9.5% (active); in the assay with KM12 colon it was -16.9% (active).

Consider `O=C(Nc1ccc(OCc2nnc(-c3ccccc3)o2)c(F)c1)Nc1ccc(Cl)c(Cl)c1`, for which the growth in the assay with SR leukemia is 6.91% (active); with RPMI-8226 leukemia, 25.5%; in the assay with OVCAR-8 ovarian it was 61.6%; in the assay on OVCAR-5 ovarian, 93.4%; in the assay on OVCAR-4 ovarian it was 50.6%; in the assay on SK-OV-3 ovarian, 89.6%. The growth was 57.7% in the assay with IGROV1 ovarian; 53.6% in the assay with OVCAR-3 ovarian; 63.2% with HS 578T breast; 58.6% with NCI/ADR-RES ovarian; 33.7% in the assay with T-47D breast; 79% in the assay with BT-549 breast. The growth was 68.8% in the assay on MDA-MB-435 melanoma; 66.3% with SW-620 colon; 57.7% in the assay on MCF7 breast; 49.2% in the assay on HCT-116 colon; 58.5% in the assay with HCC-2998 colon; 34.1% in the assay on KM12 colon.

As to `FC(F)(F)c1ccc(-c2cnc(Br)nc2NC2CCCCCC2)cc1`, the growth in the assay on SR leukemia is 51%; in the assay on RPMI-8226 leukemia it was -4.63% (active); with OVCAR-8 ovarian, 24.1%; with OVCAR-5 ovarian it was 63.2%; in the assay on OVCAR-4 ovarian, 22.6%; in the assay on SK-OV-3 ovarian, 71.6%. Also, the growth with IGROV1 ovarian was 36.1%; in the assay on OVCAR-3 ovarian it was 10.8%; with HS 578T breast, 53.4%; in the assay on NCI/ADR-RES ovarian it was 77.9%; with T-47D breast it was 19.3%; with BT-549 breast, 56.6%. For the same molecule, the growth in the assay on MDA-MB-435 melanoma was 20.4%; in the assay with SW-620 colon, 28.2%; with MCF7 breast, 27.1%; in the assay on HCT-116 colon, 20.3%; in the assay with HCC-2998 colon it was 72.1%; in the assay with KM12 colon, 25%.

Regarding `COc1cc(-c2nc3ccccc3[nH]2)ccc1OCC(=O)N=Nc1c(O)[nH]c2ccccc12`, the growth is -5.28% (active) in the assay with SR leukemia; 25.8% in the assay with RPMI-8226 leukemia; 49.1% in the assay on OVCAR-8 ovarian; 109% with OVCAR-5 ovarian; 76.4% with OVCAR-4 ovarian; 101% in the assay with SK-OV-3 ovarian. In addition, the growth in the assay with IGROV1 ovarian is 93.2%; with OVCAR-3 ovarian, 79.6%; with HS 578T breast, 83.7%; in the assay on NCI/ADR-RES ovarian, 109%; with T-47D breast it was 32.6%; in the assay on BT-549 breast, 104%. Moreover, the growth was 79.1% in the assay on MDA-MB-435 melanoma; 64.8% in the assay with SW-620 colon; 28% in the assay with MCF7 breast; 31.6% in the assay on HCT-116 colon; 96.1% in the assay with HCC-2998 colon; 27% with KM12 colon.

Take `CN(C)CCCN(Cc1ccccc1O)C(=S)Nc1ccc(Cl)cc1`: the growth in the assay on SR leukemia was 95%; with RPMI-8226 leukemia it was 93.5%; in the assay on OVCAR-8 ovarian, 98.2%; in the assay on OVCAR-5 ovarian, 110%; in the assay with OVCAR-4 ovarian, 111%; in the assay on SK-OV-3 ovarian, 107%. Also, the growth in the assay on IGROV1 ovarian is 106%; with OVCAR-3 ovarian it was 112%; with HS 578T breast, 89%; in the assay with NCI/ADR-RES ovarian, 104%; in the assay with T-47D breast, 93.4%; in the assay on BT-549 breast it was 105%. Further, the growth in the assay with MDA-MB-435 melanoma is 109%; in the assay on SW-620 colon, 100%; with MCF7 breast it was 99%; in the assay with HCT-116 colon, 108%; in the assay on HCC-2998 colon, 83.4%; in the assay on KM12 colon, 105%.

As for `Cc1cccc2c(Nc3ccc(NS(C)(=O)=O)cc3)c3ccc([N+](=O)[O-])cc3nc12`, the growth is 2.56% (active) with SR leukemia; 0.668% (active) in the assay with RPMI-8226 leukemia; 2.24% (active) with OVCAR-8 ovarian; 49.9% with OVCAR-5 ovarian; 16.6% with OVCAR-4 ovarian; 38.3% in the assay with SK-OV-3 ovarian. Further, the growth with IGROV1 ovarian was -27.4% (active); in the assay on OVCAR-3 ovarian, -28.9% (active); in the assay on HS 578T breast, 56.6%; in the assay with NCI/ADR-RES ovarian, 66.6%; in the assay with T-47D breast, 0.696% (active); in the assay with BT-549 breast, 29.1%. For the same molecule, the growth in the assay on MDA-MB-435 melanoma is 33.2%; in the assay on SW-620 colon it was -43.5% (active); in the assay on MCF7 breast it was 0.147% (active); with HCT-116 colon it was 5.63% (active); in the assay with HCC-2998 colon, -30.6% (active); in the assay on KM12 colon it was -46.6% (active).

Take `CC1(C)Cc2c(cn(Cc3ccccc3)c2-c2ccccc2)-c2oncc21`: the growth was 86.8% in the assay on SR leukemia; 74.8% with RPMI-8226 leukemia; 101% in the assay with OVCAR-8 ovarian; 111% in the assay with OVCAR-5 ovarian; 98.5% in the assay on OVCAR-4 ovarian; 96.4% in the assay on SK-OV-3 ovarian. Also, the growth in the assay with IGROV1 ovarian was 121%; in the assay on OVCAR-3 ovarian, 110%; in the assay with HS 578T breast, 103%; with NCI/ADR-RES ovarian, 92.5%; in the assay on T-47D breast it was 75.7%; with BT-549 breast, 108%. The growth is 92.8% in the assay on MDA-MB-435 melanoma; 95.7% with SW-620 colon; 105% in the assay on MCF7 breast; 88.2% in the assay with HCT-116 colon; 104% in the assay on HCC-2998 colon; 105% in the assay on KM12 colon.

As to `COc1ccc(/C=C2\SC(=S)N(CCCN3CCOCC3)C2=O)c(OC)c1`, the growth in the assay with SR leukemia is 72.5%; with RPMI-8226 leukemia, 78.4%; in the assay on OVCAR-8 ovarian it was 96.1%; with OVCAR-5 ovarian, 104%; in the assay on OVCAR-4 ovarian it was 91.1%; in the assay with SK-OV-3 ovarian it was 105%. Further, the growth was 115% in the assay with IGROV1 ovarian; 103% with OVCAR-3 ovarian; 99.1% with HS 578T breast; 92.6% in the assay on NCI/ADR-RES ovarian; 71.2% with T-47D breast; 96.1% in the assay with BT-549 breast. Further, the growth is 101% in the assay with MDA-MB-435 melanoma; 105% in the assay on SW-620 colon; 76% in the assay with MCF7 breast; 92.2% with HCT-116 colon; 109% in the assay on HCC-2998 colon; 97.2% in the assay with KM12 colon.

With `COC(=O)C1(C(=O)OC)C2C(=O)C3C(C21)C3(C(=O)OC(C)(C)C)C(=O)OC(C)(C)C` (configuration not stated), the growth in the assay on SR leukemia was 113%; in the assay with RPMI-8226 leukemia, 93.8%; in the assay on OVCAR-8 ovarian, 104%; in the assay with OVCAR-5 ovarian, 102%; in the assay on OVCAR-4 ovarian, 101%; in the assay with SK-OV-3 ovarian it was 121%. The growth is 109% in the assay on IGROV1 ovarian; 114% in the assay with OVCAR-3 ovarian; 97.9% in the assay on HS 578T breast; 104% with NCI/ADR-RES ovarian; 102% with T-47D breast; 101% in the assay on BT-549 breast. Also, the growth is 99.9% in the assay with MDA-MB-435 melanoma; 106% with SW-620 colon; 103% with MCF7 breast; 101% in the assay on HCT-116 colon; 112% in the assay on HCC-2998 colon; 112% in the assay with KM12 colon.
